Screening data deposited in PubChem BioAssay by National Center for Advancing Translational Sciences (NCATS).
HepG2 tox: kills HepG2 cells in TGF-b inhibitor counter-screen. HepG2 CAGA-GFP viability, ATP luminescence, 18 h. 410,000 compounds, 0.76% hits. AID 588856. Potency, µM (titrated, usually from 46.1 µM), without a hit: top-dose activity change, negative = cytotoxicity, actives largely listed as cytotoxic; also: potency is read from the fitted curve at half-maximal effect
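CellTiter-Glo luminescence gave cytotoxicity after 18 hours at 37 degrees C. The cells were HepG2 CAGA-GFP in 1% FBS DMEM, stimulated with 500 pg/mL TGF-beta after compound addition. %Activity was normalised to no-cell wells (complete cell-killing) and DMSO (no toxicity), and curves were fitted and classified.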
ATXN2 expr inh: inhibitors of ATXN2 expression; AID 1745845; Potency, µM (doses to about 57 µM), inactives show at the highest dose activity change, negative = inhibition, usual class: inhibitors; HEK-293 ATXN2-luciferase reporter, luminescence, 24 h; 360,000 compounds, 0.72% hits; also: potency is read from the fitted curve at half-maximal effect; % is scaled to controls: 0 for no effect and ±100 for the full control effect; nearly all actives have a fitted effect of over 55% in size
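ATXN2-luciferase reporter cells (luciferase flanked by upstream and downstream ATXN2 gene portions) were treated 24 h at 37 °C with compounds at up to 57 uM. SteadyGlo luminescence gave expression; GF-AFC fluorescence gave viability.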
TGFb SMAD3 inh: TGF-b pathway inhibition; HepG2 CAGA-GFP TGF-b/SMAD3 reporter, GFP fluorescence, 18 h; TGF-beta stimulated, 500 pg/mL final; Potency, µM (highest dose often 46.1 µM), for inactives: at the top dose activity, negative = inhibition, most hits filed as inhibitors; 410,000 compounds, 1.2% hits; AID 588855; also: potency is read from the fitted curve at half-maximal effect; % is scaled to controls: 0 for no effect and ±100 for the full control effect; nearly all actives have a fitted effect of over 65% in size
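HEPG2 CAGA-GFP cells (1000/well, DMEM with 1% FBS) were pre-incubated 2 h at 37 degrees C, given compound by pin tool, then stimulated with TGF-beta at 500 pg/mL final for 18 h before per-cell GFP fluorescence imaging.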
ATXN viability: viability counter-screen for ATXN expression inhibitors. S2 cells (HEK-293 line with an ATXN2-luciferase reporter) viability, CellTiter-Fluor protease fluorescence, 24 h. Potency, µM (series often up to 56.7 µM), hits mostly cytotoxic. 400,000 compounds, 0.49% hits. AID 651635; also: potency is read from the fitted curve at half-maximal effect; nearly all actives have a fitted effect of over 40% in size
DRD3 agonist: agonists of human D3 dopamine receptor; 410,000 compounds, 0.58% hits; D3R DiscoveRx beta-arrestin cells, luminescence, 90 min; P35462; max activation, %; in the data active = max activation above about 30%; also: 0% is about no effect
Target sequence (P35462 whole entry, looked up): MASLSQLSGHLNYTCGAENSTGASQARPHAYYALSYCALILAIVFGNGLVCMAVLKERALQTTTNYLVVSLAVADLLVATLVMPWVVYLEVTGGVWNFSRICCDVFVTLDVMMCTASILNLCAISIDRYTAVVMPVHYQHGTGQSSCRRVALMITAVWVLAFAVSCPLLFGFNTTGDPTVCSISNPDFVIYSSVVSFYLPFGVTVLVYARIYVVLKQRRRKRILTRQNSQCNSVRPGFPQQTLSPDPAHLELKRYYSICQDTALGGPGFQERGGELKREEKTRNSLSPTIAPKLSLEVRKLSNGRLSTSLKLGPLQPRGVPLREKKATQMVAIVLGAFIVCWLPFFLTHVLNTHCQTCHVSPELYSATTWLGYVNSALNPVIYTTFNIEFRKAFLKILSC
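Cells at 1500/well, incubated overnight, then treated with pinned compounds (dopamine as control) for 90 min at 37 degrees C. DiscoveRx reagent added for 30 - 60 minutes at room temperature; luminescence read.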
DRD3 antagonist: antagonists of human D3 dopamine receptor; P35462; D3R cells, DiscoveRx beta-arrestin luminescence, antagonist mode; stronger effect = lower value; max response, negative = inhibition, %; 360,000 compounds, 2.5% hits; in the data active = max response below about -50%; inconclusive = no clear call, values can overlap the other calls; also: % is scaled to controls: 0 for no effect and ±100 for the full control effect
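Cells plated overnight at 1500 cells/well, then exposed to library compounds with dopamine controls for 90 minutes at 37 degrees C. DiscoveRx reagent added for 30–60 minutes at room temperature; luminescence read, quantitative HTS format.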
The depositor's hits bear a star. Compounds with a hit are over-represented: about 4.8% of the library has one in this group of screens. Unless noted, calls follow the shape of the dose curve; as a rule, active = well fitted curve in the direction sought with a large enough effect; inconclusive = small, poorly fitted or top-dose-only effect, or another doubt; inactive = no such curve, though single readings can be large; an effect the other way counts as inactive or inconclusive.

For CCc1c(C)nc2cc(-c3cc(OC)cc(OC)c3)nn2c1N1CCCC1 the results were HepG2 tox -69%, ATXN2 expr inh -18%, TGFb SMAD3 inh inconclusive, ATXN viability inactive, DRD3 agonist 31* and DRD3 antagonist 10.
For O=C(Cc1ccccc1)N1CCC(c2nc(-c3ccc(F)cc3)no2)CC1 the results were HepG2 tox -11%, ATXN2 expr inh -21%, TGFb SMAD3 inh -1%, ATXN viability inactive, DRD3 agonist 31* and DRD3 antagonist 28.
Cc1cc(-c2ccc(C)c(S(=O)(=O)N(C)c3ccc(C)c(C)c3)c2)on1 was read as HepG2 tox -27%, TGFb SMAD3 inh -23% and DRD3 agonist 7.
For CC(CCc1ccccc1)NC(=O)c1cccc(F)c1 (stereo not given) the results were HepG2 tox -44%, ATXN2 expr inh 2%, TGFb SMAD3 inh 11µM*, ATXN viability inactive, DRD3 agonist -3 and DRD3 antagonist -7.
`O=C(NCC(c1ccco1)N1CCCCC1)c1ccc([N+](=O)[O-])s1` (stereo not given) gave HepG2 tox -63%, ATXN2 expr inh inconclusive, TGFb SMAD3 inh 16µM*, ATXN viability inactive, DRD3 agonist -12 and DRD3 antagonist -15.
For COc1cc(/C=C/C(C)=O)cc(OC)c1OC the results were HepG2 tox 18%, ATXN2 expr inh 35%, TGFb SMAD3 inh 0%, ATXN viability inactive, DRD3 agonist 1 and DRD3 antagonist -14.
Screening CCOC(=O)C1CCCN(Cc2cccc(Cl)c2)C1 (stereo not given) returned HepG2 tox 4%, ATXN2 expr inh -6%, TGFb SMAD3 inh -17%, ATXN viability inactive, DRD3 agonist -57 and DRD3 antagonist -61*.
Screening Clc1cccc(-c2nnnn2Cc2cccnc2)c1Cl returned ATXN2 expr inh -4%.
Screening COc1cc(C2NC(=O)c3ccccc3O2)cc(OC)c1OC (stereo not given) returned HepG2 tox -3%, ATXN2 expr inh 16%, TGFb SMAD3 inh 5%, ATXN viability inactive, DRD3 agonist 8 and DRD3 antagonist 23.
For Cc1cccc(C)c1OCCn1c(CCNC(=O)C2CCCCC2)nc2ccccc21 the results were HepG2 tox -59%, TGFb SMAD3 inh 13µM* and DRD3 agonist -25.
`NC1=NC[C@H](CC2CCCCC2)N1CCc1cc(C(F)(F)F)cc(C(F)(F)F)c1` gave HepG2 tox 20µM*, ATXN2 expr inh inconclusive, TGFb SMAD3 inh inconclusive, ATXN viability inconclusive, DRD3 agonist -24 and DRD3 antagonist 52.
Screening Cc1cccc(Oc2nc(-c3ccncc3)nc3ccccc23)c1 returned HepG2 tox inactive, ATXN2 expr inh -18%, TGFb SMAD3 inh inconclusive, ATXN viability inactive, DRD3 agonist 3 and DRD3 antagonist 20.
`CC(=O)NCC(=O)NCC1Cc2cc(C)cc(-c3ccccn3)c2O1` (stereo not given) gave ATXN viability inactive.
Screening O=c1[nH]c(SCc2ccccc2Cl)nc2c1CCCC2 returned HepG2 tox -2%, ATXN2 expr inh -5%, TGFb SMAD3 inh 10%, ATXN viability inactive, DRD3 agonist 31* and DRD3 antagonist 55.
CCOC(=O)c1[nH]c(C)c(CCC(=O)N2CCN(c3cc(C)ccc3C)CC2)c1C was read as HepG2 tox -30%, ATXN2 expr inh inconclusive, TGFb SMAD3 inh inconclusive, ATXN viability inactive and DRD3 agonist 2.
`CCc1nn2c(=O)cc(COC(=O)c3ccccc3NC(=O)c3cccs3)nc2s1` gave HepG2 tox -4%, TGFb SMAD3 inh 18% and DRD3 agonist 10.
COc1ccccc1N(C(=O)CCl)c1cn(C(C)=O)c2ccccc12 was read as HepG2 tox 11µM*, TGFb SMAD3 inh 11µM*, ATXN viability 6.3µM*, DRD3 agonist -4 and DRD3 antagonist -29.
